For the assay, the target named is Scavenger receptor class B member 1 (Mus musculus) (UniProt Q61009). The experiment in a line: mouse SR-BI DiI-HDL transfer blockers – ldlA[mSR-BI] CHO cells, fluorescence plate reader, dry powder, set 9, dose response (AID 623880). The note with it: DiI-HDL uptake fluorescence, 3 h; series mostly up to 35 µM.

SMILES strings stand for the structures. Measured potencies and affinities stand elsewhere. Calls of active or inactive are those of the source.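 Rule for the calls: active = compounds lowering HDL dye uptake whose fitted half-effect dose is at most twice the top valid dose; inconclusive = flat curve with moderate signal loss, or poor fit; inactive = the rest.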

Sequence of Scavenger receptor class B member 1 (Mus musculus) (Q61009 whole entry, looked up): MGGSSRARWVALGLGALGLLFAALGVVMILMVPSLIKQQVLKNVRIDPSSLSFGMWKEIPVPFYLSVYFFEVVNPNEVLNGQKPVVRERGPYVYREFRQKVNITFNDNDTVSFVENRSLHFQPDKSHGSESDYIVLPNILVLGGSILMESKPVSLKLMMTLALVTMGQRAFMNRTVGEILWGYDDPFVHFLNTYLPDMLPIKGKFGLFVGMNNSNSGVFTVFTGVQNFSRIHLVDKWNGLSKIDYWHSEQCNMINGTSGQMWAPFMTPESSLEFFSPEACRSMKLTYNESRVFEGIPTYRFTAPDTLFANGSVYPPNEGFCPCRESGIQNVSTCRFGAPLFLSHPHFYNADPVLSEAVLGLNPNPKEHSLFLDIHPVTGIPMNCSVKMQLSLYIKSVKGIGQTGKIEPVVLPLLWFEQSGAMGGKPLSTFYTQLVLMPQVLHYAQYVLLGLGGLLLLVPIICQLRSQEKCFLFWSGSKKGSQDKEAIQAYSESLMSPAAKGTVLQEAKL

With `Cc1ccc(OCc2cc(C(=O)N3CCCC(O)C3)no2)cn1` (stereo unspecified), the result was inactive.

These data come from PubChem BioAssay AID623880 (Broad Institute, 2012).
